Assay outcomes: PubChem, The Scripps Research Institute Molecular Screening Center
This excerpt belongs to a sample that is enriched for hits.
TTR transcr act: activators of transthyretin transcription | activation, % at 16.7 µM | actives 1.3% (n = 92,000) | SH-SY5Y TTR promoter Gaussia luciferase, luminescence; 100% = recombinant luciferase protein wells;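 active = activation above the mean of all tested compounds plus 3 SD, cut at about 9.5% in these data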;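 also: cells exposed to compounds for one day before reading; 0% = median of all test compound wells on the plate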
TTR inh HuH7: decreases TTR transcription in HuH7 cells in activator counter-screen. shares compounds with TTR transcr act. HuH7 TTR promoter-Gaussia luciferase reporter, luminescence. inhibition, % at 16.7 µM. actives 4% (n = 1,100);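 active = average inhibition above the solvent-only control wells' mean plus 3 SD, cut at about 15% in these data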;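 also: 0% = cells with DMSO only and 100% = cells with inhibitor control FD; inhibitors lower well luminescence so higher value means more inhibition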
TTR act confirm: confirmation of human transthyretin transcription activators. shares compounds with TTR transcr act. SHSY5Y TTR promoter Gaussia luciferase, luminescence; 100% = purified Lucia enzyme wells, no cells. activation, % at 16.7 µM. 1,100 tested, under 10 active. AID 1117280;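 active = mean activation above a set limit taken from the earlier primary screen, cut at about 11% in these data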;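 also: 0% = DMSO-treated cells and 100% = recombinant Lucia luciferase without cells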
Active calls of the source: *.

SMILES	TTR transcr act	others
COC(=O)c1cc(-c2cccc3c2sc2ccccc23)c(=O)n2c1CCC2	-1.3
Cc1nn(-c2ccc(Cl)nn2)c(=O)c2ccccc12	4.0
COc1cc(-c2ccccc2)nc2ccccc12	-0.3
O=C(C1CCN(S(=O)(=O)c2ccccc2)CC1)N1CCN(Cc2ccccc2)CC1	-0.2
CCOC(=O)c1cnn2c(C)cc(-c3ccc(F)cc3)nc12	-0.3
O=C(NCCNc1nccc(C(F)(F)F)n1)c1cccc(C(F)(F)F)c1	-1.6
CCN(CC)C(=O)C1=C(C)N(Cc2ccc(OC)cc2)C(=O)C(CC(=O)NCc2cccs2)C1 (centres undefined)	23.2*	TTR inh HuH7=-17.6;TTR act confirm=0.5
Cc1ccccc1CN1CCCCC(NC(=O)c2cc(-c3ccccc3)no2)C1=O (centres undefined)	3.6
Cc1ccc(OCC(=O)NC(=S)Nc2cccc(NC(=O)c3ccccc3)c2)cc1	-0.6
Cc1cccc(OCC(=O)NC2CCCc3ccccc32)c1C (centres undefined)	0.1
CCOC(=O)N1CCC(N2Cc3cccc(C(=O)Nc4ccccc4OC)c3C2=O)CC1	3.4
CN(C)CCCNC(=O)c1cc2sc3ccccc3c2s1	1.5
Clc1cc2nc3ccccn3c2cc1Cl	13.3*	TTR inh HuH7=-14.8;TTR act confirm=1.9
O=C(NCc1ccc(Cl)cc1)O[C@H]1CC[C@@]23CCCN2C(=O)CCC[C@H]3C1	0.7
O=C1CC[C@@H](OCc2ccccc2)CCN1CC[C@H](Sc1ccccc1)c1ccccc1	1.7
CCOC(=O)[C@@]12CCCC3=C1N(CCC3)C(=O)[C@H]2CC(=O)NCc1cccc(C(F)(F)F)c1	1.9
CC(CCCCCCCCC(=O)O)N(CCO)C(=O)OC(C)(C)C (centres undefined)	10.4*	TTR inh HuH7=-4.5;TTR act confirm=-0.3
CCC(=O)N(c1ccccc1)C1CCN(C(=O)C(Cc2ccccc2)NC(C)=O)CC1 (centres undefined)	-1.1
N[C@H]1CC[C@@H]2SC[C@@H](C(=O)O)N2C1=O	1.5
O=C(CSc1nnc(Cc2ccccc2)o1)N1CCc2ccccc21	0.4
NC(=O)C1CCN(c2ccnc(Cl)n2)CC1	1.5
Cc1ccc(S(=O)(=O)N2CCOCC2)cc1NC(=O)COC(=O)c1cccnc1Cl	4.4
CCCCCn1c(=S)[nH]c2cc(C(=O)N3CCCC3)ccc2c1=O	10.2*	TTR inh HuH7=2.4;TTR act confirm=1.6
CC(C)OC(=O)CSc1nc2ncc(Cl)cc2[nH]1	0.4
CCOC(=O)C(Cc1ccccc1)NC(=O)CNC(=O)CNC(=O)OCc1ccccc1 (centres undefined)	3.1
SMILES	TTR transcr act	others
Cc1occc1CNc1ncnc2ccc(-c3ccc4c(c3)OCO4)cc12	1.9
COC(=O)C[C@H]1CC[C@H](NC(=O)c2cccc(F)c2)[C@@H](CO)O1	3.8
C[C@@H]1CCN(C2CC2)S(=O)(=O)c2c(cccc2N2CCC[C@@H]2CO)O1	-1.5
Cc1ccc([N+](=O)[O-])cc1NC(=O)CNC1CCCCC1	17.4*	TTR inh HuH7=-8.0;TTR act confirm=-0.4
Cc1nn(C)c(C)c1NC(=O)c1ccccc1NC(=O)Nc1ccccc1	0.7
CCc1noc(C)c1C(=O)N1CCN(S(=O)(=O)c2ccc(Br)cc2)CC1	1.1
CCOc1cc(C(=O)NCCCNC(=O)c2cc(OCC)c(OCC)c(OCC)c2)cc(OCC)c1OCC	11.9*	TTR inh HuH7=-28.6;TTR act confirm=-0.4
O=[N+]([O-])c1ccc(Sc2n[nH]c(-c3ccc(Cl)cc3Cl)n2)nc1	0.4
COC(=O)CN(c1ccc(C(C)C)cc1)S(=O)(=O)c1c(C)[nH]c(=O)[nH]c1=O	2.8
CC1(C)CC(=O)C(C=NCCN2CCN(C(=O)c3ccccc3)CC2)=C(O)C1	1.9
O=C(c1ccc(COc2ccccc2Cl)o1)N1CCCC1	10.4*	TTR inh HuH7=-11.5;TTR act confirm=0.3
O=C(COC(=O)c1cc(=O)[nH]c2ccccc12)NCc1ccc(Cl)cc1	0.7
Cc1nn(C(C)C(=O)NCCCN(Cc2ccccc2)C(C)C)c(=O)c2c1sc1ccccc12 (centres undefined)	10.3*	TTR inh HuH7=-15.4;TTR act confirm=1.9
CCCc1cc(=O)[nH]c(SCC(=O)NC2CCCCC2)n1	-0.2
COC(=O)[C@]12C[C@H](CC(=O)NCc3ccc(C)o3)C(=O)N(Cc3ccco3)C1=C[C@H](C1CCCC1)O[C@@H]2C	0.9
CCCC1CCC2(CC1)CCC2OC(=S)Nc1ccc(I)cc1 (centres undefined)	-0.1
O=S1(=O)c2c(cccc2N2CC[C@@H](O)C2)O[C@H]2CCN1C2	-0.8
C=CCNC(=S)/C(=C(\[O-])c1ccc(Cl)cc1)[n+]1ccccc1	1.1
CC(=O)c1ccc(NC(=O)c2ccc(-n3cnnn3)cc2)cc1	-0.4
CCCCC(=O)N[C@H]1CC[C@@]23CCCN2C(=O)CCC[C@H]3[C@H]1CCC	1.3
Nc1cnccc1C(=O)O	10.5*	TTR inh HuH7=-7.8;TTR act confirm=1.2
O=C(CCn1c(=O)oc2ccccc21)Nc1ccc(N2CCOCC2)cc1	1.7
O=C(Cc1cccs1)N1CCN(S(=O)(=O)c2ccc(F)c(F)c2)CC1	10.3*	TTR inh HuH7=-11.0;TTR act confirm=0.6
CCOC(=O)c1cncc(C#CCO)c1	-1.7
O=C1C2C3C=CC(C3)C2C(=O)N1c1nccs1 (centres undefined)	14.6*	TTR inh HuH7=-6.3;TTR act confirm=-0.4
SMILES	TTR transcr act	others
Cc1ccc(CN2CCCCC(NC(=O)c3ccc(N(C)C)cc3)C2=O)cc1 (centres undefined)	-1.4
CCC[C@H]1[C@@H](OC(=O)NCCc2c[nH]c3ccccc23)CC[C@@]23CCCN2C(=O)CCC[C@@H]13	-0.7
CC(=O)c1cnc2cc(-c3cccc(Br)c3)nn2c1C	9.7*	TTR inh HuH7=-1.3;TTR act confirm=0.4
Cc1cscc1-c1nc(NCC2CC2)nc2ccsc12	1.1
CC(=O)CC(=O)Nc1ccc2ccccc2c1	-0.6
Cc1cc(NC(=O)c2cccc(F)c2)no1	8.5
CCOC(=O)c1c(C)n(C)c2ccc(OC)c(NC(=O)CCN3CCC(Cc4ccccc4)CC3)c12	-1.0
Nc1ccccc1C(=O)N1O[C@@H]2C=C[C@H]1C2	0.1
COC(=O)CC1CCc2cc(C)cc(C(=O)CC(C)C)c2O1 (centres undefined)	-0.5
Cc1ccc(N2C(=O)/C(=C/c3ccco3)SC2=S)cc1	-2.0
O=C(O)c1ccc(N2CC3CC(C2)c2cccc(=O)n2C3)c(NC(=S)Nc2ccc(Cl)cc2Cl)c1 (centres undefined)	10.6*	TTR inh HuH7=-3.9;TTR act confirm=0.1
Cc1ccc([C@H]2C(C(=O)O)=CC[C@@H](c3cccc(C)c3)N2S(=O)(=O)c2ccc(C)cc2)cc1	3.5
O=C(COC(=O)CCSc1ccccc1)Nc1ccc(F)cc1Cl	-0.4
O=C(C[C@H]1C[C@H]2c3cc(NC(=O)CC4CC4)ccc3O[C@H]2[C@H](CO)O1)NCc1ccccc1F	-0.9
COc1cc(NC(=O)c2ccccn2)ccc1NC(=O)c1ccccc1Cl	0.0
O=C1c2ccccc2C(=O)N1CCN1CCCCC1	-1.7
Cc1ccnc(SCc2cc(=O)c(OC(=O)c3ccc(C#N)cc3)co2)n1	-0.6
O=C1[C@H]2[C@@H](c3ccc(Cl)cc3)N3C(=O)N(c4cccc(Cl)c4)C(=O)[C@@]3(Cc3ccccc3)[C@H]2C(=O)N1C1CCCCC1	15.7*	TTR inh HuH7=5.6;TTR act confirm=-0.8
Cc1ccc(Cl)c(NC(=O)CSc2cccc[n+]2[O-])c1Cl	14.3*	TTR inh HuH7=-9.4;TTR act confirm=-0.1
Cc1ccc(S(=O)(=O)N/N=C/c2cccc(OC3CSC3)c2)cc1	-0.5
O=C(Cc1cccs1)N1CCN(S(=O)(=O)c2ccccc2)CC1	1.1
CCCC[C@@H]1C(=O)N2N=Cc3cc4ccccc4cc3[C@H]2N2N=Cc3cc4ccccc4cc3[C@@H]12	-4.7
Cc1cccc(-c2nc(CSc3nc4c(c(=O)[nH]3)CCC4)c(C)o2)c1	0.8
